Bioassay records (PubChem)
LDHA block – blocks human lactate dehydrogenase A; purified LDHA, NADH/diaphorase-resazurin fluorescence; stronger effect = lower value; AID 1347041; actives 0.15% (n = 480,000); activity change, % (values are at about 110 or 230 µM); in the data active means activity change below about -30%; inconclusive means mostly about -25% to -30%
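Remaining NADH was detected by diaphorase (0.133 mg/mL) converting 37 µM resazurin to fluorescent resorufin, read at 0 and 20 minutes. The preceding 5-minute room-temperature reaction used 2 nM LDHA, 0.2 mM sodium pyruvate and 0.06 mM NADH at pH 7.4.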
PI4K2A block – inhibitors of human PI4K2A; Q9BTU6; purified PI4K2A, ADP-Glo luminescence, 1 h; stronger effect = lower value; activity change, negative = inhibition, % at 76.9 µM; actives 0.13% (n = 420,000); in the data active means activity change below about -50%; inconclusive means mostly about -30% to -49%
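ADP-Glo luminescence measured ADP generated by PI4K2A enzyme (4 ug/mL before mixing) with 1.2 mM PI substrate (pre-mix) and 300 microM ATP (pre-mix). Tris pH7.5 buffer with MgCl2, Triton X-100; 1 h reaction at ambient temperature.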
GALK inhibitor – galactokinase (human) inhibition; P51570; Potency, µM (top dose mostly 57.5 µM), hits mostly inhibitors; Purified GALK, Kinase-Glo residual ATP luminescence; actives 0.007% (n = 270,000)
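The enzyme phosphorylates galactose (100 uM) using ATP (35 uM); inhibition is detected as higher residual ATP, quantified by bioluminescence after 1 h reaction at room temperature, pH 8.0.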
TrxR1 inh – inhibitors of rat thioredoxin reductase 1. recombinant rTrxR1, NADPH fluorescence consumption, selenite substrate. Potency, µM (titrated, usually from 114 µM), most hits filed as inhibitors. actives 1% (n = 390,000); further: nearly all actives have a fitted effect of over 65% in size
Target sequence (O89049 whole entry, looked up): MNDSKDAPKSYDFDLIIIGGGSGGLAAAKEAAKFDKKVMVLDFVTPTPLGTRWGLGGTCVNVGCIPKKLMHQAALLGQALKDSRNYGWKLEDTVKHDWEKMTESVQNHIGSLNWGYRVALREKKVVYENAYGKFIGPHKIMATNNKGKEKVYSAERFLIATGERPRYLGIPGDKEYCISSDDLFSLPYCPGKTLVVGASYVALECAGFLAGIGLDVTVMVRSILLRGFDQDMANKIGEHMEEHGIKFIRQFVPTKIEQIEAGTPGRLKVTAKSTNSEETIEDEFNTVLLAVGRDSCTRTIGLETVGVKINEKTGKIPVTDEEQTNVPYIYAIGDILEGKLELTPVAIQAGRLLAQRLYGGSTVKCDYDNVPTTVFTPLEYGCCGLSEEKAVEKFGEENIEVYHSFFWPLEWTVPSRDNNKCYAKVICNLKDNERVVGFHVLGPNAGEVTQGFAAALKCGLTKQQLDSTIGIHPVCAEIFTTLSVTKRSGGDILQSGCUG
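Rat TrxR1 (90 nM in the dispensed reagent) was pre-reduced with 400 uM NADPH for 5 min at room temperature, then incubated with compound for 15 min. After 400 uM selenite was added, NADPH fluorescence (Ex 340/Em 450 nm) was followed for 8 min.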
TrxR1 substrate – substrates of rat thioredoxin reductase 1 | Potency, µM (doses to about 114 µM) | actives 0.01% (n = 390,000) | purified TrxR1 substrate turnover, NADPH consumption readout | O89049; further: nearly all actives have a fitted effect of over 50% in size
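Rat TrxR1, dispensed at 90 nM, was prereduced with 400 uM NADPH (final) for 5 min at ~22 deg C, then incubated with compound 15 min before 400 uM selenite. A first-read NADPH fluorescence drop versus no-compound background flagged substrates.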
Integrin act MD – activators of alpha7 integrin expression for muscular dystrophy. alpha7betagal myoblasts, beta-gal FDG fluorescence, 48 h. Potency, µM (doses to about 38.3 µM), most hits filed as activators. actives 0.064% (n = 350,000). AID 624291; further: nearly all actives have a fitted effect of over 60% in size
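Alpha7betagal+/- myoblasts (passage 13) were plated 16-24 hr, then exposed to compounds (1:260 dilution of DMSO stock) for 48 hours at 37C. After MPER lysis, β-galactosidase reporter activity was read as FDG fluorescence (ex 480/em 540) after 30 minutes.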
Hits are given with their value; n = inactive; u = inconclusive; x = no result given; ! = a repeat was not active; [ ] = another dose, or the depositor's remark. An excerpt weighted towards active compounds, which were near 1.1% of everything screened. Unless noted, the call rests on the fitted dose curve; in most records, active means well fitted curve in the direction sought with a large enough effect; inconclusive means small, poorly fitted or top-dose-only effect, or another doubt; inactive means no such curve, though single readings can be large; an effect the other way counts as inactive or inconclusive.

SMILES | LDHA block | PI4K2A block | GALK inhibitor | TrxR1 inh | TrxR1 substrate | Integrin act MD
CCCc1cc(=O)oc2cc(C)cc(OCC(=O)NC(Cc3c[nH]c4ccc(O)cc34)C(=O)O)c12 (stereo unspecified) | n | n | x | n | n | n
CCn1c(SCC(=O)NCc2ccco2)nnc1-c1cccs1 | n | n | n | 14µM | n | n[7.66 µM]
COc1ccc(C(=O)O/N=C(\N)c2cccc(C)c2)cc1OC | n | n | n | n | n | 10µM
O=C(COc1ccc2ccc(=O)oc2c1)OCc1ccccc1 | n | n | n | n | n | n
Cc1cccc(OCc2nc(C#N)c(N3CCCC3)o2)c1 | n | n | x | n | n | 3.5µM
O=C(c1ccc(CS(=O)(=O)c2ccc(Br)cc2)o1)N1CCOCC1 | n | n | n | u | n | n
CCOC(=O)c1c(-c2ccc(C)o2)csc1NC(=O)CN1CCN(CC)CC1 | n | n | n | 4.5µM | n | n
Cc1ccc2c(c1)OC=CC(C(=O)Nc1ccc(Cl)c(Cl)c1)=C2 | n | x | x | x | x | x
O=C(NC1CCN(Cc2ccccc2)CC1)C(F)(F)F | n | x | x | x | x | x
CCN1CCN(c2oc(-c3cccs3)nc2C#N)CC1 | -31.2 | x | x | x | x | x
COc1ccc(-c2coc3cc(OCc4ccccc4C)ccc3c2=O)cc1 | n | x | x | x | x | x
CCN(C(=O)c1occc1C)C1CC1 | n | x | x | x | x | x
N#C/C(=C/c1ccc(-c2ccc(S(N)(=O)=O)cc2)o1)c1nc2ccccc2s1 | n | n | n | 89µM | n | n
COc1ccc(C(=O)CN2CCN(S(=O)(=O)c3cccc([N+](=O)[O-])c3)CC2)cc1OC | n | n | n | n | n | n
COc1ccc(CC(=O)Nc2ccc(S(=O)(=O)Nc3nccs3)cc2)cc1 | n | n | n | n | n | n
COCCOC(=O)c1c(C)nc(SCC(=O)Nc2ccc(OC)cc2)c(C#N)c1-c1ccco1 | n | n | n | n | n | n
CCc1nnc(NS(=O)(=O)c2ccc(NC(=S)NC(=O)c3ccc(OC)cc3)cc2)s1 | n | n | n | 11.2µM | n | n
COc1ccc(-c2ccc(NC(=O)c3ccco3)cc2)nn1 | n | -53 | x | n | n | n
O=C(Cn1ccc2ccc(Br)cc21)NCCCO | n | x | x | x | x | x
COc1cccc(/C=C2/CCC(CN(C)C)C2=O)c1 (stereo unspecified) | n | n | x | 1.12µM | n[11.4 µM] | n
O=C1C(=O)c2ccc(-c3ccccc3)cc2-c2ccccc21 | n | -63.4 | u | u | 10µM | n
O=C(O)C(C(=O)/C=C/c1ccco1)=C1SCCS1 | n | n | n | 25µM | n | n
CCc1ccc(C2C=C(c3ccccc3)Nc3nnnn32)cc1 (stereo unspecified) | n | x | x | x | x | x
CCCC/C=C1/CCC(CN(C)C)C1=O (stereo unspecified) | n | n | x | 0.631µM | n[11.4 µM] | n
O=[N+]([O-])c1cc(Br)cc(C=Nc2ccc3c(c2)OCO3)c1O | n | n | n | 45µM | n | n
SMILES | LDHA block | PI4K2A block | GALK inhibitor | TrxR1 inh | TrxR1 substrate | Integrin act MD
COc1ccc(NC(=O)Nc2ccc(N3CCOCC3)c3nonc23)c(OC)c1 | n | n | n | n | n | n
O=C(CCCN1C(=O)/C(=C\c2ccco2)SC1=S)Nc1ccc(O)cc1C(=O)O | n | n | n | 50.1µM | n | n
C=C1CN(Cc2ccccc2)S(=O)(=O)c2ccccc21 | n | n | n | 28µM! | n | n
Cc1ccc(S(=O)(=O)c2nc(-c3ccco3)oc2SCC(N)=O)cc1 | n | n | n | 79µM | u | n
Cn1nnnc1Sc1ncnc2scc(-c3ccccc3)c12 | n | n | n | n[11.4 µM] | n[11.4 µM] | n
O=C(CSc1nnc(-c2ccc(Cl)cc2)n1Cc1ccco1)N1CCOC1=O | n | x | x | x | x | x
CC(C#N)OC(=O)c1ccc(-c2ccccc2Cl)o1 (stereo unspecified) | n | x | x | x | x | x
NC(=O)C1CCN(C(=O)CCc2ncc(-c3ccc(F)cc3)o2)CC1 | n | x | x | x | x | x
Cc1ccc(S(=O)(=O)/N=C2/C=C(C3C(=O)CC(C)(C)CC3=O)C(=O)c3ccccc32)cc1 | n | n | n | 18µM | n | n
COc1cc(CNCc2ccc(C(=O)O)cc2)ccc1OCc1ccc(F)cc1 | n | n | x | n | n | 4.47µM
Cc1ccc(C(=O)N2CCC(C(=O)N3CCCCCC3)CC2)cc1S(=O)(=O)N1CCCCC1 | n | x | x | x | x | x
O=C(c1ccco1)N1CCN(C(=O)c2ccc(-c3ccc([N+](=O)[O-])cc3)o2)CC1 | n | n | x | 7.08µM | n | n
CCOC(=O)C1CCCN(C(=O)c2ccc(-c3ccc([N+](=O)[O-])cc3)o2)C1 (stereo unspecified) | n | n | x | 10µM | n | n
